From PubChem BioAssay (NCATS) come the findings set out here.

Each structure is given as a SMILES string. Records with an inconclusive call do not appear. Calls of active or inactive are those of the source. Unless noted, calls follow the shape of the dose curve; as a rule, active = well fitted curve in either direction with a large enough effect (not every such curve was filed as active); inconclusive = small, poorly fitted or top-dose-only effect, or another doubt; inactive = flat fitted curve, though single readings scatter.

The target of assay [1] is Lysosomal acid glucosylceramidase (Homo sapiens) (UniProt P04062). As to the kind of experiment: Glucocerebrosidase-p2 (AID 348; in the data active = potency below about 10 µM; also: potency is read from the fitted curve at half-maximal effect). The conditions noted are these: purified GBA, blue fluorogenic substrate, 40 min. A digest of the protocol: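 Normal human glucocerebrosidase (0.2 nM) with blue fluorogenic substrate (80 uM final) in citrate/phosphate pH 5.9 with 10mM sodium taurocholate, 0.01% tween-20; 40 min RT, NaOH/glycine stop; fluorescence Ex 365/Em 440; AC50 from a titration from 0.6 nM upwards.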
Chain of Lysosomal acid glucosylceramidase (Homo sapiens) (P04062 whole entry, looked up): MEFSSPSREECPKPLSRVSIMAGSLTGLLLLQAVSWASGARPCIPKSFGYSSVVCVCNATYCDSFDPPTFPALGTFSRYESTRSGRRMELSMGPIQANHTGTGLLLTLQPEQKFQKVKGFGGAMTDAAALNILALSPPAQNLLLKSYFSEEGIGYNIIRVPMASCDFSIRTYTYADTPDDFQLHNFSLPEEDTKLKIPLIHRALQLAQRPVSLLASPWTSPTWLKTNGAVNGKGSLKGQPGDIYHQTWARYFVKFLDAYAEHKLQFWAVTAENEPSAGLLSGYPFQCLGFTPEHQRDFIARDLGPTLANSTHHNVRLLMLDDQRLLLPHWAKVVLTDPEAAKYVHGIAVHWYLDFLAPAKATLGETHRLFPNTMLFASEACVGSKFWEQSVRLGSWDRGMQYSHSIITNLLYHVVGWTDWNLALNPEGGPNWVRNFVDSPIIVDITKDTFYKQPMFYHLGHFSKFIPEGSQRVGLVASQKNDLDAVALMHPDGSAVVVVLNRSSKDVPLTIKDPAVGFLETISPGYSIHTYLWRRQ

Assay [2] is described as follows: AP1 Signaling Pathway (AID 357). Also: % is scaled to controls: 0 for no effect and ±100 for the full control effect. The settings on record: ME-180 AP-1-bla reporter, EGF-induced, beta-lactamase ratio, 5 h; at 7.69 µM (top of the series) unless noted. Summed up:
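AP-1-bla ME-180 cells with beta-lactamase reporter under AP-1 response element, stimulated with EC50 EGF; compounds titrated, 5 hours at 37 degrees Celsius. CCF4 read at 460/530 nm ratio; positive and negative modulators judged by AC50.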

Assay [3] addresses Cytochrome P450 1A2 (Homo sapiens) (UniProt P05177). As to the kind of experiment: p450-cyp1a2 (AID 410; calls by dose curve; also: potency is read from the fitted curve at half-maximal effect). The conditions noted are these: recombinant CYP1A2, luciferin-ME demethylation, luminescence; series mostly up to 57 µM. A digest of the protocol: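 Luminescent demethylation readout: Luciferin-ME (100uM, equal to Km) turned over by 20nM CYP1A2 for 60 min at room temperature after NADPH regeneration addition, following 10 min compound preincubation. Normalization used 57 uM furafylline as full inhibition.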

Assay [4] can be described thus: Stat Signaling Pathway (AID 446).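 Also: ME-180 cervical cancer cells given 40 pM IL-6 alongside compound; SIE-controlled beta-lactamase reporter measured as 460/530 nm FRET emission ratio; % is scaled to controls: 0 for no effect and ±100 for the full control effect.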 The conditions noted are these: ME-180 SIE beta-lactamase reporter, IL-6 stimulated, 5 h; at 7.69 µM (top of the series) unless noted. A digest of the protocol:
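Compound effects on IL-6-induced STAT reporter activity were measured in ME-180 cells. After overnight culture, cells were co-treated with 40 pM IL-6 for 5 hrs before beta-lactamase substrate loading at room temperature.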

Assay [5] deals with Glucocorticoid receptor (Homo sapiens) (UniProt P04150). Put plainly: GR-EFC Redistribution (AID 451; calls by dose curve; also: potency is read from the fitted curve at half-maximal effect). The settings on record: CHO-K1 GR-EFC translocation, beta-gal luminescence, 2 h. Summed up:
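CHO-K1 cells expressing nuclear EA and GR-ED fragments of b-gal; compounds titrated up to 46 uM final, 2 h at 37 C. GR nuclear translocation read as complemented b-gal luminescence after 1 h RT detection.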

For assay [6], the target named is Mitogen-activated protein kinase 10 (Mus musculus) (UniProt Q61831). As to the kind of experiment: JNK3 AlphaScreen Assay (AID 530).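 Also: kinase came from lysate of stimulated human HepG2 cells; signal reports phosphorylation of biotinylated GST-cJun 1-79 at Ser73 with 10 µM ATP; % is scaled to controls: 0 for no effect and ±100 for the full control effect.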 The conditions noted are these: JNK3 lysate, c-Jun phosphorylation; series mostly up to 57.1 µM. A digest of the protocol: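 Activity was read by AlphaScreen after JNK3-containing HepG2 lysate (cytokine pre-activated) phosphorylated biotinylated GST-cJun with 10 uM ATP at room temperature. Phospho-Ser73 cJun antibody with Protein-A acceptor beads provided detection.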

The target in assay [7] is 3',5'-cyclic-AMP phosphodiesterase 4B (Homo sapiens) (UniProt Q07343). As to the kind of experiment: qHTS Assay for Inhibitors of PDE-IV (AID 607; active = well fitted activation curve with a large enough effect in the main read-out, with a control signal flat, not every such curve was filed as active; also: % of control where 0% means no effect). The settings on record: HEK293 ACTOne CNG channel cells, membrane potential fluorescence; series mostly up to 22.9 µM. Summed up: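 ACTOne HEK293 cells carry a modified cAMP-gated CNG channel and express endogenous PDE4; plated 1000 cells/well, compounds up to 22.9 uM final. Membrane-potential dye fluorescence (ex 535/em 590) was read; parental cells received 10 uM forskolin + 100 uM RO 20-1724.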
Chain of 3',5'-cyclic-AMP phosphodiesterase 4B (Homo sapiens) (Q07343 whole entry, looked up): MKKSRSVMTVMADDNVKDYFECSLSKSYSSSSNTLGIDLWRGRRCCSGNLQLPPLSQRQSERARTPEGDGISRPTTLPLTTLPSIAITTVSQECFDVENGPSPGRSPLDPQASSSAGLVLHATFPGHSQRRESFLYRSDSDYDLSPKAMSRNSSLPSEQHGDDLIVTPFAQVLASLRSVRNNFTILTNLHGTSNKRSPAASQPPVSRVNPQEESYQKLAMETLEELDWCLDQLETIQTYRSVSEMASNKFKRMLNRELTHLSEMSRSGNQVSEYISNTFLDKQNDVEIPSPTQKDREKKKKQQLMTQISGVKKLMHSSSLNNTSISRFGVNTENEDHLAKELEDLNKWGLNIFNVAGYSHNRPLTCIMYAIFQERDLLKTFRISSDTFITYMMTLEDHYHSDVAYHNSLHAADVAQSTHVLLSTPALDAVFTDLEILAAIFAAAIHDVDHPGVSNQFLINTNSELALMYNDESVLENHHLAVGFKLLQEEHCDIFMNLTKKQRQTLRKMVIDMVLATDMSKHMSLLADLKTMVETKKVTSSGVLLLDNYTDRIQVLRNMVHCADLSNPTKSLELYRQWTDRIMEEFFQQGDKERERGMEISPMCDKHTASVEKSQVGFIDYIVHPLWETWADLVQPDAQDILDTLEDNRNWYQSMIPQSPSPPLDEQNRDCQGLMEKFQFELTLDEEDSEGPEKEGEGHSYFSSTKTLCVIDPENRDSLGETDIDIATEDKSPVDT
(In general: Quantitative high-throughput screening tests each substance at several concentrations.)

Assay [8] addresses Cytochrome P450 3A4 (Homo sapiens) (UniProt P08684). As to the kind of experiment: qHTS Assay for Activators of Cytochrome P450 3A4 (AID 885; active = well fitted curve in the direction sought with a large enough effect; an effect the other way counts as inactive or inconclusive; also: nearly all actives have a fitted effect of over 65% in size). The settings on record: recombinant CYP3A4, Luciferin-PPXE luminescence, 60 min; series mostly up to 57.1 µM. A digest of the protocol: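 CYP3A4 activity: Luciferin-PPXE O-dealkylation, 25uM substrate, 200mM KPO4, RT throughout. Read-out is luciferase luminescence; higher values reflect activation.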

Assay [9] is described as follows: qHTS Assay for Identification of Small Molecule Agonists for Hypoxia Response Element Signaling Pathway (AID 914; active = well fitted activation curve with a large enough effect in the signal ratio, with a control signal flat, not every such curve was filed as active; the % refers to the signal ratio; also: % of control where 0% means no effect). The conditions noted are these: ME-180 (cervical carcinoma) HRE-bla reporter, beta-lactamase ratio, CoCl2, 17 h; activation: stronger effect = higher value. A digest of the protocol:
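Compounds in a titration series were added to ME-180 reporter cells alongside an EC50 level of CoCl2. After 17 hours, beta-lactamase activity was read as the 460nm/530nm emission ratio of CCF4, giving AC50 values.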

Assay [10] in a line: qHTS Assay for Lipid Storage Modulators (AID 1519; calls by dose curve). The conditions noted are these: Drosophila S3 cells, BODIPY lipid droplet/cell ratio, laser cytometry, cells loaded with oleic acid; for activity change, negative = inhibition: at 57.5 µM (top of the series). A digest of the protocol: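 Cells seeded at 5,000 per well were treated with compounds over a concentration series and loaded with oleic acid (400 uM, as added). Lipid droplet fluorescence (488 nm excitation, 500-530 nm channel) was read by laser-scanning cytometry and normalized to 20 uM Triacsin C.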

A short description of assay [11]: Primary qHTS for small molecule stabilizers of the endoplasmic reticulum resident proteome: Secreted ER Calcium Modulated Protein (SERCaMP) assay (AID 1508630; active = well fitted curve in the direction sought with a large enough effect; an effect the other way counts as inactive or inconclusive; also: % is scaled to controls: 0 for no effect and ±100 for the full control effect). The settings on record: SH-SY5Y GLuc-SERCaMP (Gaussia luciferase released on ER calcium loss) secretion, thapsigargin, luminescence; series mostly up to 38.4 µM. A digest of the protocol: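 The SH-SY5Y reporter protocol was run at 3 concentrations up to 38.3 uM (primary) or 11 concentrations (follow-up): 16 h compound, 100 nM thapsigargin for 4 h, then extracellular luciferase luminescence.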

Assay [12] has as its target Cytochrome P450 2C9 (Homo sapiens) (UniProt P11712). Put plainly: qHTS Assay for Inhibitors and Substrates of Cytochrome P450 2C9 (AID 883; active = well fitted curve in the direction sought with a large enough effect; an effect the other way counts as inactive or inconclusive; also: % is scaled to controls: 0 for no effect and ±100 for the full control effect; nearly all actives have a fitted effect of over 60% in size). The settings on record: recombinant CYP2C9, luciferin-H luminescence, 60 min; series mostly up to 57.1 µM. A digest of the protocol: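 10nM CYP2C9 + 100uM Luciferin-H (=KM), 25mM KPO4; cpd 10 min 37C; NADPH regen, 60 min 37C; stop/detect with P450 Glo-Buffer 20 min; luminescence. Norm. to 57uM sulphaphenazole as full inhibition.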

The target in assay [13] is Cytochrome P450 2C19 (Homo sapiens) (UniProt P33261). Put plainly: qHTS Assay for Inhibitors and Substrates of Cytochrome P450 2C19 (AID 899; active = well fitted curve in the direction sought with a large enough effect; an effect the other way counts as inactive or inconclusive; also: % is scaled to controls: 0 for no effect and ±100 for the full control effect; nearly all actives have a fitted effect of over 60% in size). The conditions noted are these: recombinant CYP2C19, luciferin-H EGE luminescence; series mostly up to 57.1 µM. A digest of the protocol: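 Luminescent read-out of luciferin formed from Luciferin-H EGE (10uM, equal to KM). Enzyme 5nM in 50mM KPO4; compound added, 10 min at 37C, then NADPH regenerating system for 60 min at 37C. Full inhibition defined by 57uM ketoconazole.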
Chain of Cytochrome P450 2C19 (Homo sapiens) (P33261 whole entry, looked up): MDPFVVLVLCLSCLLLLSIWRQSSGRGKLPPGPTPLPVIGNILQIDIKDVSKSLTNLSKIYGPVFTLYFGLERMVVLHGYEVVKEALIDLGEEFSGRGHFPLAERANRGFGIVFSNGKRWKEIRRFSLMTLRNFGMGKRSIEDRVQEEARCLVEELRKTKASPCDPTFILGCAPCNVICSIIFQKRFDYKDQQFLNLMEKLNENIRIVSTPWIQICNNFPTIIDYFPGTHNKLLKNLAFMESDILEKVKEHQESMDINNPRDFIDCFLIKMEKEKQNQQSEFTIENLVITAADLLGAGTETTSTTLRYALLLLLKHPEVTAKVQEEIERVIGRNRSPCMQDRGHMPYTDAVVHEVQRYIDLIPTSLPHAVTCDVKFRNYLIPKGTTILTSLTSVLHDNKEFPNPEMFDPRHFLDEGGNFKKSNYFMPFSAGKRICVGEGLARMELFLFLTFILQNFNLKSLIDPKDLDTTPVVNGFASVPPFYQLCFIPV

The target in assay [14] is Cytochrome P450 2D6 (Homo sapiens) (UniProt P10635). As to the kind of experiment: qHTS Assay for Inhibitors and Substrates of Cytochrome P450 2D6 (AID 891; active = well fitted curve in the direction sought with a large enough effect; an effect the other way counts as inactive or inconclusive; also: potency is read from the fitted curve at half-maximal effect; nearly all actives have a fitted effect of over 60% in size). The conditions noted are these: recombinant CYP2D6, luciferin-ME EGE luminescence; series mostly up to 57.1 µM. Summed up: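 Luminescent read-out of luciferin formed by 5 nM human CYP2D6 demethylating 30 uM Luciferin-ME EGE (Km level) over 60 min at room temperature after NADPH regeneration addition. Data normalized to full inhibition by 1.43 uM quinidine.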
Chain of Cytochrome P450 2D6 (Homo sapiens) (P10635 whole entry, looked up): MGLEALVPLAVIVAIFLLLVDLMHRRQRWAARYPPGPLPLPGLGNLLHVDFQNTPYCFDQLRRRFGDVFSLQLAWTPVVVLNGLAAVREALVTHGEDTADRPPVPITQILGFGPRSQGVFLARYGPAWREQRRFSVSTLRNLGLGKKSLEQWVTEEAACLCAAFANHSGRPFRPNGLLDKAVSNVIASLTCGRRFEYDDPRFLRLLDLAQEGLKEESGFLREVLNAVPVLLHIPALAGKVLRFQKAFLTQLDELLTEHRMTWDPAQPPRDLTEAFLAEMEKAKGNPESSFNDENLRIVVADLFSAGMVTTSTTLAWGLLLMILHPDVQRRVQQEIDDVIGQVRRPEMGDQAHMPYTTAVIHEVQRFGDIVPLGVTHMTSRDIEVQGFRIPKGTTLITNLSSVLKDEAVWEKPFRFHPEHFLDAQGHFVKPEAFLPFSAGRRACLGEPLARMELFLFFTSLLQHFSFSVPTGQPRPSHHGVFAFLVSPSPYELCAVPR

Setting [15] is: measured here: cell count channel max response.
[16] abbreviates: measured here: lipid channel max response.

Chain of Cytochrome P450 3A4 (Homo sapiens) (P08684 whole entry, looked up): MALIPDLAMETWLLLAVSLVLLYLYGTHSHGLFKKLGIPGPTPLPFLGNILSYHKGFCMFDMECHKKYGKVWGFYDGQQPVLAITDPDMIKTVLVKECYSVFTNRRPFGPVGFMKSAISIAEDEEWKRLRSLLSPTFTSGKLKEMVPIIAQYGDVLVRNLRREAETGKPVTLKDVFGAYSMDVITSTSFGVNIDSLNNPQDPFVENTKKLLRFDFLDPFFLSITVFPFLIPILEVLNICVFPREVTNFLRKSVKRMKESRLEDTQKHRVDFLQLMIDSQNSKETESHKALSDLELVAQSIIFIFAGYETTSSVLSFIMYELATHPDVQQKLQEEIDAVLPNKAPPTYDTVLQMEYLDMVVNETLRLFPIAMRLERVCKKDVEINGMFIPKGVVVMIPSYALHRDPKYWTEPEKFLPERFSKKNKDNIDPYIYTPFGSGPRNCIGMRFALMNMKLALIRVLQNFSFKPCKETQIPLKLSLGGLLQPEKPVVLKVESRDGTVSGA
Chain of Cytochrome P450 1A2 (Homo sapiens) (P05177 whole entry, looked up): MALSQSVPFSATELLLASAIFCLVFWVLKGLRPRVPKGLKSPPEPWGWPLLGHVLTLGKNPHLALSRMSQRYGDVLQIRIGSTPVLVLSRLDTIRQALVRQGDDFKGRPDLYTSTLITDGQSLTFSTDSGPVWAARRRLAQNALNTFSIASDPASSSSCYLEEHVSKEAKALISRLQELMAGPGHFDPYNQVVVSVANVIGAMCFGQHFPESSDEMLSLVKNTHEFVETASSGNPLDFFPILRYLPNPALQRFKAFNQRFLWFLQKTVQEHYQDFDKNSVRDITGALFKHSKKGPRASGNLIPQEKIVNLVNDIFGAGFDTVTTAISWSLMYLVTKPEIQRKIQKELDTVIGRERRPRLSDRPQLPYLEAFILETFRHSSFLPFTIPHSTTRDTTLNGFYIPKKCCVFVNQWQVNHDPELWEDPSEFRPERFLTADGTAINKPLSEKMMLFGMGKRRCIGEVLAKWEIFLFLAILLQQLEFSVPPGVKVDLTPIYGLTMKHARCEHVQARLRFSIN
Chain of Glucocorticoid receptor (Homo sapiens) (P04150 whole entry, looked up, the tested form may be a part): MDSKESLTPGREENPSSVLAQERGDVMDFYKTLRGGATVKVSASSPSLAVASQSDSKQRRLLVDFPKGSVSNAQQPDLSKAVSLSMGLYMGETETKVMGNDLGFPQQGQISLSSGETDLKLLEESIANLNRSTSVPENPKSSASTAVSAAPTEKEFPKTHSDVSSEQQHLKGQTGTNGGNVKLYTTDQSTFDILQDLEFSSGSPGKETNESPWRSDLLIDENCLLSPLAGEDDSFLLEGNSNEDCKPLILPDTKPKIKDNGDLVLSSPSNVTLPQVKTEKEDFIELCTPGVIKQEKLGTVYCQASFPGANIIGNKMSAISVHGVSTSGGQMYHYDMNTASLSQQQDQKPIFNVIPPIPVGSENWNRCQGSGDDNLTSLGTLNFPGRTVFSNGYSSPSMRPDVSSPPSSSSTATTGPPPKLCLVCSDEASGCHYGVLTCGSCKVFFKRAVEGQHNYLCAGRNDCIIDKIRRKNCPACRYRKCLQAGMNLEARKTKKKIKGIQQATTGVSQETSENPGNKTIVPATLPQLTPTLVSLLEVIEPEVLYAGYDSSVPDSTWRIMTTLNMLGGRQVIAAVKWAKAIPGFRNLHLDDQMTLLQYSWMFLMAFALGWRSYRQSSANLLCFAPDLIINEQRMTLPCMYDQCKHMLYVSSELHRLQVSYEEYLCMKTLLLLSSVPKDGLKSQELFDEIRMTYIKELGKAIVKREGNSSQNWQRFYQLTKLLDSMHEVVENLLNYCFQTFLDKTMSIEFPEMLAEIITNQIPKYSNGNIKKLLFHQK
Chain of Cytochrome P450 2C9 (Homo sapiens) (P11712 whole entry, looked up): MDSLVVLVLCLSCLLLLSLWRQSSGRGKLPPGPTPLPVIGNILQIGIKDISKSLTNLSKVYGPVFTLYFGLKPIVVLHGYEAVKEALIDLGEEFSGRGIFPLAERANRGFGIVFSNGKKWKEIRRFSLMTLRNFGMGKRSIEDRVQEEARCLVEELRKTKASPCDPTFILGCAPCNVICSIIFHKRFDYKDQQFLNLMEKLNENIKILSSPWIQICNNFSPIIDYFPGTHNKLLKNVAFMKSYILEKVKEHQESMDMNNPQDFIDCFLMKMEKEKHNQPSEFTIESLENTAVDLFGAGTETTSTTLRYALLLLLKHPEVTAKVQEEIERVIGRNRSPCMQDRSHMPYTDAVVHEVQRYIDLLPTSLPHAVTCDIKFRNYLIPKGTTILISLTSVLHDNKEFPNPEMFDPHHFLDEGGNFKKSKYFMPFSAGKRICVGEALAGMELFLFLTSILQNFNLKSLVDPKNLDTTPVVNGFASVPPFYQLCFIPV

Turning to `COc1ccccc1CN1CCCC2(CCN(C(=O)c3csnn3)CC2)C1`, the Potency was > 11.4 µM (inactive) in assay [1] and > 46 µM (inactive) in [5]. The activity change, negative = inhibition was 3.73% (inactive) in assay [2] and 6.98% (inactive) in assay [10]. The Potency entry in assay [3], in assay [6], in assay [7] and in [8] was “inactive” each time. Besides, the activity, negative = inhibition in assay [4] was 0.773% (inactive). Moreover, the activation in assay [9] is 12.1% (inactive). Besides, the values for the max response in [10] (setting [15]) and in assay [10] (setting [16]) were 9.62% and 21.2%, respectively. Besides, the result in assay [11] was inactive.

With `N#Cc1ccc(CN2CCCC3(CCN(C(=O)c4ccncc4)CC3)C2)cc1`, the Potency in assay [1] was > 11.4 µM (inactive). Also, the activity change, negative = inhibition in assay [2] was -16.7% (inactive); in assay [10], 2.04% (inactive). Further, the Potency entry in assay [3], in [6], in [7], in assay [12], in [8] and in assay [13] was “inactive” in each case. Moreover, in assay [4], the activity, negative = inhibition was 1.22% (inactive). In addition, the max response turned out to be 4.42% in assay [10] (setting [15]) and 7.34% in [10] (setting [16]). Besides, the result in assay [11] was inactive.

Turning to `O=C(c1cccc(F)c1)N1CCC2(CCN(Cc3ccccc3)CC2)CC1`, the Potency in [1] is > 11.4 µM (inactive); in [5], > 46 µM (inactive); in [14], 7.94 µM (active). Besides, the figures for the activity change, negative = inhibition in assay [2] and in assay [10] were -3.73% (inactive) and 2.97% (inactive), respectively. The Potency result in assay [3], in assay [6] and in [7] was “inactive” in each case. Besides, in [4], the activity, negative = inhibition is 0.711% (inactive). In addition, the values for the max response in assay [10] (setting [15]) and in [10] (setting [16]) were 6.47% and 15.1%, respectively. In addition, in assay [11], the result was inactive.

Turning to `COC(=O)N1CCC2(CCN(Cc3ccccc3OC)CC2)CC1`, the Potency in assay [1] is > 11.4 µM (inactive); in assay [5], > 46 µM (inactive); in assay [14], 2 µM (active). Also, the activity change, negative = inhibition was 8.84% (inactive) in [2] and 2.37% (inactive) in [10]. The Potency result in [3], in assay [6] and in [7] was “inactive” each time. In addition, in [4], the activity, negative = inhibition is -8.38% (inactive). Besides, the activation in [9] was 2.91% (inactive). Further, the max response was 6.33% in [10] (setting [15]) and 9.77% in assay [10] (setting [16]). For the same compound, the outcome in assay [11] was inactive.

Take `COc1ccccc1CN1CCC2(CCNCC2)CC1`: the Potency in assay [1] was > 11.4 µM (inactive); in [5], > 46 µM (inactive); in assay [14], 0.0316 µM (active). Moreover, the activity change, negative = inhibition in [2] is -18.9% (inactive); in [10] it was -2.64% (inactive). For the same compound, the Potency result in assay [3], in assay [6] and in assay [7] was “inactive” each time. Besides, in assay [4], the activity, negative = inhibition was 6.24% (inactive). Besides, the max response in [10] (setting [15]) is 1.08%; in [10] (setting [16]), -0.266%. Besides, the result in assay [11] was inactive.

Take `O=C(c1ccncc1)N1CCC2(CCN(Cc3ccccc3)CC2)CC1`: the Potency in assay [1] is > 11.4 µM (inactive); in assay [5] it was > 46 µM (inactive). The activity change, negative = inhibition in assay [2] is 3.68% (inactive); in assay [10], 3.67% (inactive). Further, the Potency result in [3], in assay [6], in assay [7], in assay [8] and in assay [13] was “inactive” each time. Besides, the activity, negative = inhibition in [4] was -6.01% (inactive). Moreover, the values for the max response in assay [10] (setting [15]) and in [10] (setting [16]) were 13.9% and 18.6%, respectively. In addition, in assay [11], the result was inactive.

Take `COCC(=O)N1CCC[C@@]2(CCN(C(c3ccccc3)c3ccccc3)C2)C1`: the Potency in assay [1] is > 11.4 µM (inactive); in [3] it was 12.6 µM (active); in assay [5] it was > 46 µM (inactive); in assay [14], 6.31 µM (active). Also, the activity change, negative = inhibition was 0.34% (inactive) in assay [2] and -13.8% (inactive) in assay [10]. Further, the activity, negative = inhibition in assay [4] was -0.903% (inactive). In addition, the Potency entry in assay [6], in assay [7] and in assay [8] was “inactive” in each case. Besides, the results for the max response in assay [10] (setting [15]) and in assay [10] (setting [16]) were -8.5% and -21.2%, respectively. Further, in assay [11], the result was inactive.
